# Measurements: the supplement of paper PMC10849652
# The full data set covers some 7,900 targets. This sample favours those with a hit. About 0.6% of all pairs of compound and target were hits. A number with no mark means an inactive call.
# Columns and labels:
# Experiment in all cases: log2 fold change, soluble protein after heating vs DMSO (PISA); higher = thermal stabilisation; K562 cells, 10 uM, 30 min; active = over 0.2 and 3.5 SD of the protein, either way, in both replicates (recomputed)
# [1] = biological target: YAE1 (UniProt Q9NRH1)
# YAE1, sequence (Q9NRH1 whole entry, looked up): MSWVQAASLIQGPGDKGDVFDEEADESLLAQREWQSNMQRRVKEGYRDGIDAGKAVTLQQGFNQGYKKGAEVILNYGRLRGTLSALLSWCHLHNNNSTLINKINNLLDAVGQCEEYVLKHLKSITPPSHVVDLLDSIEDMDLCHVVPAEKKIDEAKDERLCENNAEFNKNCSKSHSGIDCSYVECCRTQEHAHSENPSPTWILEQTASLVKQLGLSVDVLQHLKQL
# Procedure, shortened: (§1)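 K562 cells at 2×10^6 cells/mL were treated for 30 min with 10 μM compound, and aliquots were heated for 3 min over 48°C-58°C before pooling. Extraction used PBS with 0.5% NP-40 at 4°C, and soluble protein was the supernatant after 21,000xg for 90 min, measured by TMTpro 16plex LC-MS/MS with channel sums equalised. Thermal stability values, relative to control samples and from duplicates, are log2 fold changes.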
# [2] = biological target: YBX1 (UniProt P67809)
# YBX1 (UniProt P67809), sequence (P67809 whole entry, looked up): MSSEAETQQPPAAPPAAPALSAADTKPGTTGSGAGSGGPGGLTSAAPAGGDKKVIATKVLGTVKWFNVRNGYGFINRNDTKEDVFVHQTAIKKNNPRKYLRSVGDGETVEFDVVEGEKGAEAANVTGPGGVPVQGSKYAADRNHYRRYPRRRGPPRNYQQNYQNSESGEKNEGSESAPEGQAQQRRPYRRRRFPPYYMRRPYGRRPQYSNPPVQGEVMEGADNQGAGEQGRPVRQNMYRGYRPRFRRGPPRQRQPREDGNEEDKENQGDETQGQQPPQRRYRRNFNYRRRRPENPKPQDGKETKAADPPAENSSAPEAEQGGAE
# Procedure, shortened: as §1
# [3] = biological target: YES1 (UniProt P07947)
# YES1, sequence (P07947 whole entry, looked up): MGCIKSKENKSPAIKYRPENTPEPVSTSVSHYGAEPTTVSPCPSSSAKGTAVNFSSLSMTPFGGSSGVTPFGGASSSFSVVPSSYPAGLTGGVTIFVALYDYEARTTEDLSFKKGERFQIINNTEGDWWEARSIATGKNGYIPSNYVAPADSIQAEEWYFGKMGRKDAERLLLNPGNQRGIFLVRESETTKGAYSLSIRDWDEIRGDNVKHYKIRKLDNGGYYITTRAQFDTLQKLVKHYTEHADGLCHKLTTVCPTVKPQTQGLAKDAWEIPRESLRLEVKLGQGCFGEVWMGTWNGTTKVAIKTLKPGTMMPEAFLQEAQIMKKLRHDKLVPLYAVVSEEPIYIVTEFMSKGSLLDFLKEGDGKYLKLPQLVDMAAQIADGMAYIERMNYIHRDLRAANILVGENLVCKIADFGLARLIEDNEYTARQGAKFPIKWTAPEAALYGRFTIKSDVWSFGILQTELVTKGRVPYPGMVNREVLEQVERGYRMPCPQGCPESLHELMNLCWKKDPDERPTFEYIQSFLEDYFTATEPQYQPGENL
# Procedure, shortened: as §1
# [4] = biological target: YIPF4 (UniProt Q9BSR8)
# YIPF4, sequence (Q9BSR8 whole entry, looked up): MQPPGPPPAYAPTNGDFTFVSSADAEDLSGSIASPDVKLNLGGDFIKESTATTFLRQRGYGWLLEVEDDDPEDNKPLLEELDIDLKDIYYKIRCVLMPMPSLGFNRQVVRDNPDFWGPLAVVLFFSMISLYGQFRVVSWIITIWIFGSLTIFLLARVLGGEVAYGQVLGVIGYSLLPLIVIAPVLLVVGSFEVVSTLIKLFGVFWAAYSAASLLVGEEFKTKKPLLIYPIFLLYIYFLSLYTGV
# Procedure, shortened: as §1
# [5] = biological target: YIPF5 isoform 3 (UniProt Q969M3)
# YIPF5 isoform 3, sequence (Q969M3 whole entry, looked up, canonical isoform): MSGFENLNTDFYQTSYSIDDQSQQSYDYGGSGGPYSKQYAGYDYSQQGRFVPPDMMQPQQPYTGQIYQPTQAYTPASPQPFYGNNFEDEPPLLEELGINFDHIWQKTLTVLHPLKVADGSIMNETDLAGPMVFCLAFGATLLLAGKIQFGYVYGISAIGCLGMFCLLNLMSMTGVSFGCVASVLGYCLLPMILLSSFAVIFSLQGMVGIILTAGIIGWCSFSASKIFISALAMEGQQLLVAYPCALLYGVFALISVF
# Procedure, shortened: as §1
# [6] = biological target: YIPF6 (UniProt Q96EC8)
# YIPF6, sequence (Q96EC8 whole entry, looked up): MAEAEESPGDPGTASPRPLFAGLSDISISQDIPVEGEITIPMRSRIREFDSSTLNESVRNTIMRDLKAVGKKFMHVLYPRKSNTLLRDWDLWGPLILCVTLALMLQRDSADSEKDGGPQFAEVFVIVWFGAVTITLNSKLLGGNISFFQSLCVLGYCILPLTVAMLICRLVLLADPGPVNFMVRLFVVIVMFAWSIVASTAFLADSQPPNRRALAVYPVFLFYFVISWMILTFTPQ
# Procedure, shortened: as §1
# [7] = biological target: YLPM1 (UniProt P49750)
# Procedure, shortened: as §1
# [8] = biological target: YOD1 (UniProt Q5VVQ6)
# Procedure, shortened: as §1
# [9] = biological target: YPEL5 (UniProt P62699)
# YPEL5, sequence (P62699 whole entry, looked up): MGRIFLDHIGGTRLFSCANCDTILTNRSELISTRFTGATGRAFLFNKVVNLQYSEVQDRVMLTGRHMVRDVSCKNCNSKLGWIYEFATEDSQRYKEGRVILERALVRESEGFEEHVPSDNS
# Procedure, shortened: as §1
# [10] = biological target: YWHAB (UniProt P31946)
# Procedure, shortened: as §1
# [11] = biological target: YWHAQ (UniProt P27348)
# Procedure, shortened: as §1
# [12] = biological target: YWHAZ (UniProt E7ESK7)
# Procedure, shortened: as §1
# [13] = biological target: YWHAZ (UniProt P63104)
# YWHAZ (UniProt P63104), sequence (P63104 whole entry, looked up): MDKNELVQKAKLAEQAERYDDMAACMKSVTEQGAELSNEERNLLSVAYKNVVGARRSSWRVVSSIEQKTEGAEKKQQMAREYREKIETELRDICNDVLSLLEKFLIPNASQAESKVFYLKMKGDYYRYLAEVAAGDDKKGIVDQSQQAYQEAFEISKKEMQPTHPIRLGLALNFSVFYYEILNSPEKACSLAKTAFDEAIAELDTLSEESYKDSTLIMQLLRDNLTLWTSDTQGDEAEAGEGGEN
# Procedure, shortened: as §1
# [14] = biological target: YY1 (UniProt P25490)
# YY1, sequence (P25490 whole entry, looked up): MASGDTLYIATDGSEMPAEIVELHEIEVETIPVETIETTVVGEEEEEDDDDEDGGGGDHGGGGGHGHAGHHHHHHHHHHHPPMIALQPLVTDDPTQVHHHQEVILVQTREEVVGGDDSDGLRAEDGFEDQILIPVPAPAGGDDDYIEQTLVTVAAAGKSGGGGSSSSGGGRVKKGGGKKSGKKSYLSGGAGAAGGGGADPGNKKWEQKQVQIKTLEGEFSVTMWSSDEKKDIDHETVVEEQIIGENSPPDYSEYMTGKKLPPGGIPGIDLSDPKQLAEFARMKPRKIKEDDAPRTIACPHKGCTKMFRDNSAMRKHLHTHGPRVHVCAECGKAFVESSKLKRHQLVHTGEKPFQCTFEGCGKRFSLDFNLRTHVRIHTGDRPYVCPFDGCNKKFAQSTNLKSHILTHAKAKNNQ
# Procedure, shortened: as §1
# [15] = biological target: ZADH2 (UniProt Q8N4Q0)
# Procedure, shortened: as §1
# [16] = biological target: ZBTB17 isoform 2 (UniProt Q13105)
# ZBTB17 isoform 2, sequence (Q13105 whole entry, looked up, canonical isoform): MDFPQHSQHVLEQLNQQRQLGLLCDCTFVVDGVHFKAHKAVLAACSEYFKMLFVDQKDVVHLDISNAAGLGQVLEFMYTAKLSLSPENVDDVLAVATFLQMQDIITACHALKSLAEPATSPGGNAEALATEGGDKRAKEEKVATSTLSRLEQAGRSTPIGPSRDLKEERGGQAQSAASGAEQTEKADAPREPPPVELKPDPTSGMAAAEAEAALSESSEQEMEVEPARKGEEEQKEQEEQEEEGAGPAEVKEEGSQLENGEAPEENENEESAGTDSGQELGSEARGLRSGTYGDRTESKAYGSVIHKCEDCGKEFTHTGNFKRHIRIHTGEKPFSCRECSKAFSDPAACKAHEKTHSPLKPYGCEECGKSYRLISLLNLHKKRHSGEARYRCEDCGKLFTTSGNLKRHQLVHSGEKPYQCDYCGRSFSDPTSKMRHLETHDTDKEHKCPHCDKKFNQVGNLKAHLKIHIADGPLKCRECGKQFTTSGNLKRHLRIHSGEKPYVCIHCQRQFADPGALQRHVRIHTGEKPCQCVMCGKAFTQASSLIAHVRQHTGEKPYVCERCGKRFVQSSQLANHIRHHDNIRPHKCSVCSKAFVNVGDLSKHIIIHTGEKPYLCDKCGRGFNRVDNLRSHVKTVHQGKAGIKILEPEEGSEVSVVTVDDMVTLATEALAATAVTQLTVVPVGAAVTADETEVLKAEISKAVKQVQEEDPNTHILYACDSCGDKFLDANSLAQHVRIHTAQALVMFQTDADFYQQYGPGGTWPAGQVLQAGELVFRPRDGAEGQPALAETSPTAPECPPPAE
# Procedure, shortened: as §1
# [17] = biological target: ZBTB21 (UniProt Q9ULJ3)
# ZBTB21, sequence (Q9ULJ3 whole entry, looked up): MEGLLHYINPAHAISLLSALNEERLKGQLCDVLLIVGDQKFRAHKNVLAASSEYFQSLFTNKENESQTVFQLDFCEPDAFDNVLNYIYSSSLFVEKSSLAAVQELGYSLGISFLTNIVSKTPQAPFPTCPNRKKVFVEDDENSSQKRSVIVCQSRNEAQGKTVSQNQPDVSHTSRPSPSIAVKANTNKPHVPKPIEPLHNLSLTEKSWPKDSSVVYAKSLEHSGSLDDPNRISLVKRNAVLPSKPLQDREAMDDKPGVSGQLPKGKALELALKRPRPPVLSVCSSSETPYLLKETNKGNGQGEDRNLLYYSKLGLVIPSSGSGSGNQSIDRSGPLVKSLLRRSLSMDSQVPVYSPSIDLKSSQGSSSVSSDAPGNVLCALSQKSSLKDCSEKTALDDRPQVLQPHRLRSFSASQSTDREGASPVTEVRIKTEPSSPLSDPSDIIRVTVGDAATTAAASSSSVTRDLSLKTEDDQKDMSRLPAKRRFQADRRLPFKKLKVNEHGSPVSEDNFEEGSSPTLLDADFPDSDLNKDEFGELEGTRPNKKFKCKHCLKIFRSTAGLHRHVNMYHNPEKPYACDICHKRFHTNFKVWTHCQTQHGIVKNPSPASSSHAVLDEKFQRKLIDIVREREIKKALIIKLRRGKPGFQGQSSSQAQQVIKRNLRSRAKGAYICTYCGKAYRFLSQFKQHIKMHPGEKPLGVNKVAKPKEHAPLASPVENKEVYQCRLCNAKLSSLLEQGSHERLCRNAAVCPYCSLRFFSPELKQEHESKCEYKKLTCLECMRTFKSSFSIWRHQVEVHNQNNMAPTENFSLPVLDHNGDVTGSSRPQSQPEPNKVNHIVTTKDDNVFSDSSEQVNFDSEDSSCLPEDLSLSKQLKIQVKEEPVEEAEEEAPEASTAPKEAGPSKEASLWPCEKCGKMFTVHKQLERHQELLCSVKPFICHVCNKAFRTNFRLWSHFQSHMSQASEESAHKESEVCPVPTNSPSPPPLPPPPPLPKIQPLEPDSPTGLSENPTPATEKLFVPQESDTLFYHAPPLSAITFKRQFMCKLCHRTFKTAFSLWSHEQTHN
# Procedure, shortened: as §1
# [18] = biological target: ZC3H18 (UniProt Q86VM9)
# Procedure, shortened: as §1
# [19] = biological target: ZBTB43 (UniProt O43298)
# ZBTB43, sequence (O43298 whole entry, looked up): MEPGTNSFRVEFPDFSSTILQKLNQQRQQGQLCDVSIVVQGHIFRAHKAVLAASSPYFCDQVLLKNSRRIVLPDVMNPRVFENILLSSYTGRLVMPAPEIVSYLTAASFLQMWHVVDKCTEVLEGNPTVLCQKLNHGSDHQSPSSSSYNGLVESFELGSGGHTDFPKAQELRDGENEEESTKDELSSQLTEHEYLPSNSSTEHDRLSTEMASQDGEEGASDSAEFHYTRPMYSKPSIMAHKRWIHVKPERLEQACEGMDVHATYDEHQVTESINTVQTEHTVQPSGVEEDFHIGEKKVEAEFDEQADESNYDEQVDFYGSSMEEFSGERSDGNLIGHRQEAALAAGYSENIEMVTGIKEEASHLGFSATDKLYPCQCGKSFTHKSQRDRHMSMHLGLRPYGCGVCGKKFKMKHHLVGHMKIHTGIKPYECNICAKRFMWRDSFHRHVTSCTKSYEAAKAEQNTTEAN
# Procedure, shortened: as §1
# [20] = biological target: YBX1 (UniProt C9J5V9)
# Procedure, shortened: as §1
Structure (SMILES),log2 fold change [1],log2 fold change [2],log2 fold change [3],log2 fold change [4],log2 fold change [5],log2 fold change [6],log2 fold change [7],log2 fold change [8],log2 fold change [9],log2 fold change [10],log2 fold change [11],log2 fold change [12],log2 fold change [13],log2 fold change [14],log2 fold change [15],log2 fold change [16],log2 fold change [17],log2 fold change [18],log2 fold change [19],log2 fold change [20]
O=C(O)c1ccc2c(c1)nc(Nc1cccc(Cl)c1)c1ccncc12 [silmitasertib],-0.009,0.125,0.004,-0.006,0,0.02,-0.009,0.021,0.116,-0.014,0,-0.065,-0.078,0.057,0.053,0.023,0.104,0.135,,
Cc1ccc(NC(=O)c2cccc(N(C)C)c2)cc1NC(=O)c1ccc(O)cc1,0.009,0.011,0.037,0.025,-0.138,0.024,-0.023,-0.028,0.081,-0.008,-0.023,0.082,0.011,-0.012,-0.047,,0.101,-0.02,0.141,
CN(CCOc1ccc(C[C@@H]2SC(=O)NC2=O)cc1)c1ccccn1 (racemic) [rosiglitazone],0.062,-0.074,0.013,0.005,0.003,0.027,0.047,0.029,-0.048,0.038,0.012,0.019,0.008,-0.015,0.063,0.063,0.103,-0.036,0.052,
Cc1ccc(C(=O)N(CCCN)[C@@H](c2nc3cc(Cl)ccc3c(=O)n2Cc2ccccc2)C(C)C)cc1 [ispinesib],0.063,-0.093,-0.097,-0.024,0.08,0.02,0.034,-0.042,-0.039,0.053,0.241,-0.11,0.149,-0.147,-0.107,,-0.09,0.039,0.164,
FC(F)(F)c1ccc(/C=C/c2nc(COc3ccc(CCCCn4ccnn4)cc3)co2)cc1 [mubritinib],-0.062,-0.031,-0.067,0.024,0.012,0.036,-0.038,0.108,-0.202,0.045,0.049,0.11,0.015,-0.055,-0.294 (active),-0.131,0.003,-0.042,,
COc1ccc(Cn2ccc3ccc(C(=O)NO)cc32)cc1,0.013,-0.019,0.072,-0.098,-0.065,-0.019,0.018,0.037,-0.269,-0.028,0.3,0.006,-0.002,0.069,0.008,,0.026,-0.009,0.094,-0.033
Cc1ccc(NC(=O)c2ccc(CN3CC[C@H](N(C)C)C3)c(C(F)(F)F)c2)cc1Nc1nccc(-c2cncnc2)n1 [bafetinib],0.013,0.146,0.049,-0.045,-0.028,-0.169,0.083,-0.07,0.064,-0.008,-0.035,-0.131,-0.022,-0.044,-0.08,0.07,0.194,0.033,-0.006,
O=C1NC(=NCc2cccs2)S/C1=C\c1ccc2ncccc2c1,-0.018,-0.115,0.094,-0.006,-0.008,0.042,0.057,0.066,-0.021,0.023,-0.201,-0.13,-0.154,-0.014,0.042,,-0.024,0.003,-0.081,-0.002
C/C(=N\NC(=O)c1cccc(S(=O)(=O)N2CCOCC2)c1)c1cc(Cl)ccc1O,-0.051,-0.242,0.072,-0.06,0.016,-0.067,0.03,0.053,0.032,0.005,0.204,-0.037,0.061,0.072,0.372 (active),,0.068,0.01,0.02,0.233
Cc1ccc(-n2nc(C(C)(C)C)cc2NC(=O)Nc2ccc(OCCN3CCOCC3)c3ccccc23)cc1 [doramapimod],-0.033,0.047,0.006,0.005,0.041,-0.036,0,0,0.039,0.022,-0.12,0,0.013,-0.037,-0.013,,0.069,0.052,-0.029,0.082
Cn1c2cc(S(C)=O)sc2c2cnn(Cc3cccc(N)c3)c(=O)c21 (stereo not given),0.046,0.183,0.053,-0.06,0.043,-0.097,-0.057,-0.04,0.132,-0.068,-0.167,0.101,-0.115,0.045,-0.013,,0.049,0.135,0.017,
O=C1NC(=O)/C(=C\c2ccc3nccnc3c2)S1,-0.037,-0.009,-0.09,0.04,0.009,0.025,0.046,0.129,-0.002,0.023,0.003,-0.01,-0.012,0.004,-0.05,0.171,0.156,0.035,-0.054,
CC(C)N(C[C@H]1O[C@@H](n2cnc3c(N)ncnc32)[C@H](O)[C@@H]1O)[C@H]1C[C@@H](CCc2nc3cc(C(C)(C)C)ccc3[nH]2)C1 [pinometostat],0.011,0.053,0.035,-0.031,0.016,0.023,0.003,-0.021,0.068,-0.031,-0.067,-0.035,-0.026,0.02,0,,0.209,0.053,-0.05,-0.093
C[C@@H](Oc1cc(-c2cnn(C3CCNCC3)c2)cnc1N)c1c(Cl)ccc(F)c1Cl [crizotinib],-0.018,0,-0.576 (active),0.054,0.081,-0.081,-0.08,-0.052,0.019,0.017,0.026,0.081,0.008,-0.021,0.127,,-0.1,-0.042,-0.077,0.028
CC(=O)c1cnc2ccc(-c3cc(Cl)c(O)c(Cl)c3)nc2c1N[C@H]1CC[C@H](CN(C)C)CC1,0.078,0.155,-0.819 (active),-0.197,0.023,0.008,-0.093,-0.04,-0.173,-0.019,0.118,-0.081,0.06,-0.084,-0.131,,-0.42 (active),-0.155,0.008,-0.085
